# Methyltransferases: Primary Screen for Target Class Profiling of Small Molecule Inhibitors of Methyltransferases | purified enzyme, MTase-Glo SAH luminescence; active compounds read low | calls only at 40 µM | 25,000 compounds, 3.9% hits | AID 1745853, 2022; call rule not given here
#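 Each enzyme was assayed with SAM and its substrate. SAH formation detected by MTase-Glo luminescence; single-point 40 uM screen[…].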
# The depositor's hits bear a star; i = inactive; + = active, no number. This excerpt belongs to a sample that is enriched for hits. On the % scale 0 is the no-effect control and ±100 the full control effect.
SMILES,Methyltransferases
O=C(c1cnc2n1CCN(CCc1ccccc1)CC2)N1CCC(c2ccccc2)CC1,i
O=C1c2cc3occc3n2CC(C(=O)NC2CCCCCCC2)(c2ccccc2)N1Cc1ccc(F)cc1 (configuration not stated),i
O=C(c1ccccc1)c1c(O)cc(O)cc1O[C@@H]1O[C@H](CO)[C@@H](O)[C@H](O)[C@H]1O,+
N#C/C(=C1\Nc2ccccc2S1)c1ccnc(NCCc2cccnc2)n1,+
O=C(Cn1ccc2cc(S(=O)(=O)N3CCCCC3)ccc21)NC1CCCC1,i
CCC(C)NC(=O)c1ccc2c(=O)n(Cc3ccccc3)c3nn(CC(=O)NC(C)C)c(=O)n3c2c1 (configuration not stated),i
CC(C)c1ccc(CNC(=O)c2ccc3c(=O)nc4c(-c5ccccc5)n[nH]n4c3c2)cc1,i
CC(=O)N1CCN(C(=O)Cc2ccc(Nc3ncc(F)c(Nc4ccc(C(=O)Nc5ccccc5Cl)cc4)n3)cc2)CC1,i
CC1CCC(NC(=O)C2(C)Cn3c(nc4ccccc43)C(=O)N2Cc2ccccc2F)CC1 (configuration not stated),i
CCN(CC)C(=O)Cn1c(=O)oc2cc(S(=O)(=O)N3CC(C)CC(C)C3)ccc21 (configuration not stated),i
C=C[C@H]1[C@H](O[C@@H]2O[C@H](CO)[C@@H](O)[C@H](O)[C@H]2O)OC=C(C(=O)OC)[C@H]1C[C@@H]1N[C@H](C(=O)O)Cc2c1[nH]c1ccccc21,i
N=C(N)SCCc1cnc[nH]1,i
CC1CCCCN1CCCN1C(=O)c2cc3occc3n2CC1(C)C(=O)NC1CCCCCC1 (configuration not stated),i
CN1CCN(C(=O)c2ccc(Nc3nccc(-c4cccs4)n3)cc2Cl)CC1,+
O=C(Cn1ccc2cc(S(=O)(=O)N3CCCC3)ccc21)NCCc1ccc(Cl)cc1,i
Cc1ccc(NS(=O)(=O)c2cc3c(cc2C)n(C)c(=O)n3C)cc1Cl,i
O=C(CC1CCCC1)N1CCC(c2noc(-c3cnccn3)n2)C1 (configuration not stated),i
O=C(NC1CCN(CC(F)(F)F)CC1)c1ccc(-c2cccc(F)c2)nc1,i
Cc1ccc(Cn2c(=O)c3ccccc3n3c(SCc4ccccc4)nnc23)cc1,i
CN1CCN(CCCNC(=O)c2cc3n(n2)CC(C)(C(=O)NC2CCCC2)N(C)C3=O)CC1 (configuration not stated),i
Cc1cccc(Cn2nc3n(Cc4ccccc4)c(=O)c4ccc(C(=O)NC(C)C)cc4n3c2=O)c1,i
Cc1ccc(CN2CC[C@H](c3nc4ccc(C)cc4[nH]3)C2)cc1,i
O=C(O)CCc1cccc(O[C@@H]2O[C@H](CO)[C@@H](O)[C@H](O)[C@H]2O)c1O,+
Cn1c(=O)c2ccc(C(=O)NC3CCCCC3)cc2n2c(=O)n(CC(=O)NCc3ccccc3)nc12,i
CC1=C2CC3C(CCC3(C)O)C(C)(O)CC2OC1=O (configuration not stated),+
SMILES,Methyltransferases
COc1cc2c(cc1CN1CCC3(CCCNC3)C1)OCCCO2 (configuration not stated),i
CC1=C[C@H](O)[C@H]2C(C)(C)CCC[C@]2(C)[C@@]1(O)CO,i
Cc1cccc(N2C(=O)c3cc4occc4n3CC2(C)C(=O)NC2CCCCCC2)c1C (configuration not stated),i
O=C(Nc1ccccc1)N1Cc2c(sc3c2CCCC3)-n2cccc2C1c1ccc(Cl)cc1 (configuration not stated),i
C=C(CO)C(=O)O[C@H]1C[C@@]23O[C@@H]2CC/C(=C/[C@H]2OC(=O)C(=C)[C@H]12)CO[C@H]3O,i
COc1ccc2cc3n(c2c1)CC(C)(C(=O)NC1CCCCC1)N(Cc1ccc(F)cc1)C3=O (configuration not stated),i
CC(C)OCCCNC(=O)c1ccc2c(=O)[nH]c3c(C(=O)NC4CCCC4)sc(=S)n3c2c1,i
COc1cc(N2CCC(O)CC2)ccc1Nc1cc(Nc2ccccc2S(=O)(=O)C(C)C)c2cc[nH]c2n1,+
Clc1ccc(Cn2c(CN3CCCC3)nc3ccccc32)cc1,i
Cc1cc(C)cc(NC(=O)Cn2nc3n(CCCOC(C)C)c(=O)c4ccccc4n3c2=O)c1,i
O=C(Nc1ccccc1)N1CCC(Cc2cnc3ccccc3c2)CC1,i
Cn1c(=O)c2[nH]c(-c3ccc(S(=O)(=O)O)cc3)nc2n(C)c1=O,+
CC1(C(=O)NC2CCCCCC2)Cn2c(cc3occc32)C(=O)N1CC1CCCO1 (configuration not stated),i
COc1ccccc1N1CCN(c2nc3c(S(=O)(=O)c4ccccc4)nnn3c3ccccc23)CC1,i
Cc1[nH]c(/C=C2\C(=O)Nc3ccc(S(=O)(=O)N(C)c4cccc(Cl)c4)cc32)c(C)c1C(=O)N1CCN(C)CC1,+
CCOc1ccc(CCNC(=O)CNC(=O)C2(C)Cn3c(cc4ccccc43)C(=O)N2C)cc1 (configuration not stated),i
Cc1ccc2n1CCN(C(=O)Nc1ccc3c(c1)OCCO3)C2C(C)C (configuration not stated),i
Cc1cc2c(cc1S(=O)(=O)N1CCN(c3ccccc3)CC1)n(C)c(=O)n2C,i
COc1ccc(CCNc2nc3c(S(=O)(=O)c4ccc(C)cc4)nnn3c3ccccc23)cc1OC,i
CC1=CC(=O)C(=C(C)C)CC2C(C)(O)CCC12O (configuration not stated),+
CCCCOC(=O)COc1ccc2c(-c3ccccc3)cc(=O)oc2c1C,i
Cc1cccc(Cn2nc3n(C(C)C)c(=O)c4ccc(C(=O)NC5CCCCC5)cc4n3c2=O)c1,i
O=c1[nH]c2ccc(S(=O)(=O)Nc3ccc(Br)cc3F)cc2[nH]1,i
NS(=O)(=O)c1ccc(-n2nc(C(F)(F)F)cc2-c2ccc(Cl)cc2)cc1,i
COc1ccc(S(=O)(=O)N2CCCC(c3nnnn3-c3ccccc3)C2)cc1 (configuration not stated),i
CCN(CC)C(=S)SSC(=S)N(CC)CC,+

# Bioassay records (PubChem)
